For some of these results: Potency and affinity values are given separately.
How the values were obtained:
Design in all cases: scale not given: direction of the effect not stated beside the values
[1] = target: Protein translocase subunit SecA (Escherichia coli (strain K12)) (UniProt P10408); assay: Assay to Identify E. coli SecA ATPase Inhibitors; format: functional; conditions: 30 µM
[2] = target: T1, Ubiquitin-activating enzyme e1, putative (Leishmania donovani (strain BPK282A1)) (UniProt E9BSI1); assay: Leishmania donovani Ubiquitin Activating Enzyme (LdE1); format: functional; conditions: 30 µM
T1 sequence (whole entry): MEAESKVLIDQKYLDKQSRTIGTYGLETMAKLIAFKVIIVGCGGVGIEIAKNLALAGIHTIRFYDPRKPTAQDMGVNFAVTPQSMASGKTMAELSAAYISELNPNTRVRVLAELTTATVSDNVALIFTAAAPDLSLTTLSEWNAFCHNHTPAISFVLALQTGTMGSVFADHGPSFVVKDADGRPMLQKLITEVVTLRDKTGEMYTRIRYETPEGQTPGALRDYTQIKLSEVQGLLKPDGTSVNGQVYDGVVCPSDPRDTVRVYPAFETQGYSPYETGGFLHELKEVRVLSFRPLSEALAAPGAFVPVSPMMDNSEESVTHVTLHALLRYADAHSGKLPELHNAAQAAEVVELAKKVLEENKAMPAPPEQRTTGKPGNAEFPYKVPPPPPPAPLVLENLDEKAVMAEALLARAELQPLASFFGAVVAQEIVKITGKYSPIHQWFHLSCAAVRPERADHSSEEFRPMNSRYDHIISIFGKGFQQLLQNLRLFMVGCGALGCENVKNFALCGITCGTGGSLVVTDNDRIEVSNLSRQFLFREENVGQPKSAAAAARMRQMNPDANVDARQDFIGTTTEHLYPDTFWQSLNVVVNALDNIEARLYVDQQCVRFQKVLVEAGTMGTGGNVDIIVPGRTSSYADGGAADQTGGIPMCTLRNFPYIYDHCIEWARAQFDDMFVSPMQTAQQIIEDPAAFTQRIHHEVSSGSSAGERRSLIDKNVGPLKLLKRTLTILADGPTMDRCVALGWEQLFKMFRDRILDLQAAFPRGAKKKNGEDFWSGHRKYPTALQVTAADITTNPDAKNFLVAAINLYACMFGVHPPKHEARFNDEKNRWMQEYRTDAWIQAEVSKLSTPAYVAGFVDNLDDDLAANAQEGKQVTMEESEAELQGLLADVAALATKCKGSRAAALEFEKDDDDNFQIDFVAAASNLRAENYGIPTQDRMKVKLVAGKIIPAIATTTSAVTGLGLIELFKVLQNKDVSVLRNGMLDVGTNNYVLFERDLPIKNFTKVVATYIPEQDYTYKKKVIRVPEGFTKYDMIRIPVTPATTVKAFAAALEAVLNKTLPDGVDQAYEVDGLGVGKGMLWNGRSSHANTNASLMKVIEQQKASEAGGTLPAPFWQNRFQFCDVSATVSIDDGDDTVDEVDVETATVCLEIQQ

[3] = target: AMP-activated protein kinase, AMPK (Homo sapiens) (UniProt P54646+O43741+P54619+Q9UGJ0+Q9Y478+Q13131+Q9UGI9); assay: AMP-dependent Kinase enzyme assay. An in vitro enzyme assay that detects ADP turnover that is directly proportional to AMPK activity. This uses naive AMPK that is activated during the assay with MK-8722; format: functional; conditions: 30 µM
[4] = target: Sialic acid-binding Ig-like lectin 9 (Homo sapiens) (UniProt Q9Y336); assay: Hs-Siglec9 ALPHAscreen SOP 20170721; conditions: 10 µM
Sialic acid-binding Ig-like lectin 9 (Homo sapiens), sequence (Q9Y336 whole entry): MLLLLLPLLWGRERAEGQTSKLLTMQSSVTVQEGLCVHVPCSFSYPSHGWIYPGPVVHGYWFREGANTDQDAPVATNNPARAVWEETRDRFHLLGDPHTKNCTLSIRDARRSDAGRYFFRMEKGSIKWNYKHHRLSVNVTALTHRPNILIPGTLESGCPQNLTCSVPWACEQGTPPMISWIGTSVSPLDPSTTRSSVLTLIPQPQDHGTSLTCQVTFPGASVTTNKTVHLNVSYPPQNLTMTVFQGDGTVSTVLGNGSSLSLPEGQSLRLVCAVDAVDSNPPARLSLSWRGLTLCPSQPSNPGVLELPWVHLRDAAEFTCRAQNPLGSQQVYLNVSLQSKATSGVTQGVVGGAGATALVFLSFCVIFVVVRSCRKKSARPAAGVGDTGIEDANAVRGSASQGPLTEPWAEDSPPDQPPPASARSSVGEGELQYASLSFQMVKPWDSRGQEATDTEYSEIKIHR

Trypanosoma cruzi = assay: Trypanosoma cruzi phosphomannomutase and mannose-1-phosphate guanylyltransferase assay; format: functional; conditions: 10 µM
[5] = target: T2, Arginase-2, mitochondrial (Homo sapiens) (UniProt P78540); assay: in vitro enzyme assay to detect the production of urea directly proportional to the activity of Arginase II; format: functional; conditions: 33.3 µM; note: in the data most compounds retested in dose-response had high values
T2 sequence (whole entry): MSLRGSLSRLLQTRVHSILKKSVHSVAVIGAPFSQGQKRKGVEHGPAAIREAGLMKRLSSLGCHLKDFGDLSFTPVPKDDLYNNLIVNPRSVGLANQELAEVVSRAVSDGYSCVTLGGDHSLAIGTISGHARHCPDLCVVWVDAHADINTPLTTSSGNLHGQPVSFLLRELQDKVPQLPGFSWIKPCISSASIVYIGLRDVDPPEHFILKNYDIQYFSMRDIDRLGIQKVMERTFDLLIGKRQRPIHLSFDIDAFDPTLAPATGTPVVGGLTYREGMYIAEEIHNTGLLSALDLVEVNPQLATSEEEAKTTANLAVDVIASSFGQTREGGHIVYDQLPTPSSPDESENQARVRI

[6] = target: T3, Proteasome subunit beta (Trypanosoma cruzi) (UniProt O96673); assay: Trypanosoma cruzi proteasome chymotrypsin-like activity (TcProtChymo) assay.; note: in the data most compounds retested in dose-response had high values; format: functional; conditions: 9.37 µM
T3 sequence (whole entry): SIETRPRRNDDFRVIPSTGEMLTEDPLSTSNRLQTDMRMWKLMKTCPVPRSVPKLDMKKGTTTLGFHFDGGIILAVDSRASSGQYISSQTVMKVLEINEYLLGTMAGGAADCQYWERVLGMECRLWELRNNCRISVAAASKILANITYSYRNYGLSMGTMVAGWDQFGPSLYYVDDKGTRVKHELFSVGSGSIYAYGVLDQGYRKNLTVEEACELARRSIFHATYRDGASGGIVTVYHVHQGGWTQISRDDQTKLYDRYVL

Homo sapiens = species on record: Homo sapiens; assay: To identify inhibition of the IFN signalling (Jak-Stat) pathway via expression of an eGFP reporter gene under the control of an IFN-stimulated response element (ISRE) containing MxA promoter.; format: functional; conditions: 30 µM
[7] = target: T4, Tyrosyl-tRNA synthetase, putative (Trypanosoma cruzi (strain CL Brener)) (UniProt Q4DSP6); assay: Trypanosoma cruzi tyrosyl tRNA synthetase (TcYRS) _High Tyrosine SOP; format: functional; conditions: 30 µM; note: in the data most compounds retested in dose-response had high values
T4 sequence (whole entry): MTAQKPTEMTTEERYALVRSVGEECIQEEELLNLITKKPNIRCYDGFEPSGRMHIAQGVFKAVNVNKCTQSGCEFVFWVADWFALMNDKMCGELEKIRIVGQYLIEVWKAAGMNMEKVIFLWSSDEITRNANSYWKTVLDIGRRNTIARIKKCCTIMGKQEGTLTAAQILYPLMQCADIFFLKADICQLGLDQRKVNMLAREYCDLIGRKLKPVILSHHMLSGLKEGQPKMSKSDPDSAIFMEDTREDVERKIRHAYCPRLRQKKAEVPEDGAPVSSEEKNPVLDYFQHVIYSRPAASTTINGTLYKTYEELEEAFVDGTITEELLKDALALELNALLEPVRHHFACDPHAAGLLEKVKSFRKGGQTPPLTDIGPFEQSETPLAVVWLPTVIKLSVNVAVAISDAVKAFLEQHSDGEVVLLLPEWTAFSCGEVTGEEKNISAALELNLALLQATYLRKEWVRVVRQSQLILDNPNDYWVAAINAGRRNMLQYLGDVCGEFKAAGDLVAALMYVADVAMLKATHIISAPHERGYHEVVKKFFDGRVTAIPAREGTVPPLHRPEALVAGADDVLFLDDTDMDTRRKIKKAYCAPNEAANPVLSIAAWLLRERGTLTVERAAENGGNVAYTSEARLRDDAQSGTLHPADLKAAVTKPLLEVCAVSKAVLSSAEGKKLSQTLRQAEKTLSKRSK

[8] = target: T4, Tyrosyl-tRNA synthetase, putative (Trypanosoma cruzi (strain CL Brener)); assay: Trypanosoma cruzi tyrosyl tRNA synthetase (TcYRS) SOP; format: functional; conditions: 30 µM
[9] = target: Chromo domain-containing protein 1 (Saccharomyces cerevisiae (strain ATCC 204508 / S288c) (Baker's yeast)) (UniProt P32657); assay: ScCHD-1 Enzyme Inhibition Assay; format: functional; conditions: 30 µM; note: in the data most compounds retested in dose-response had high values
Chromo domain-containing protein 1 (Saccharomyces cerevisiae (strain ATCC 204508 / S288c) (Baker's yeast)), sequence (P32657 whole entry, the tested form may be a part): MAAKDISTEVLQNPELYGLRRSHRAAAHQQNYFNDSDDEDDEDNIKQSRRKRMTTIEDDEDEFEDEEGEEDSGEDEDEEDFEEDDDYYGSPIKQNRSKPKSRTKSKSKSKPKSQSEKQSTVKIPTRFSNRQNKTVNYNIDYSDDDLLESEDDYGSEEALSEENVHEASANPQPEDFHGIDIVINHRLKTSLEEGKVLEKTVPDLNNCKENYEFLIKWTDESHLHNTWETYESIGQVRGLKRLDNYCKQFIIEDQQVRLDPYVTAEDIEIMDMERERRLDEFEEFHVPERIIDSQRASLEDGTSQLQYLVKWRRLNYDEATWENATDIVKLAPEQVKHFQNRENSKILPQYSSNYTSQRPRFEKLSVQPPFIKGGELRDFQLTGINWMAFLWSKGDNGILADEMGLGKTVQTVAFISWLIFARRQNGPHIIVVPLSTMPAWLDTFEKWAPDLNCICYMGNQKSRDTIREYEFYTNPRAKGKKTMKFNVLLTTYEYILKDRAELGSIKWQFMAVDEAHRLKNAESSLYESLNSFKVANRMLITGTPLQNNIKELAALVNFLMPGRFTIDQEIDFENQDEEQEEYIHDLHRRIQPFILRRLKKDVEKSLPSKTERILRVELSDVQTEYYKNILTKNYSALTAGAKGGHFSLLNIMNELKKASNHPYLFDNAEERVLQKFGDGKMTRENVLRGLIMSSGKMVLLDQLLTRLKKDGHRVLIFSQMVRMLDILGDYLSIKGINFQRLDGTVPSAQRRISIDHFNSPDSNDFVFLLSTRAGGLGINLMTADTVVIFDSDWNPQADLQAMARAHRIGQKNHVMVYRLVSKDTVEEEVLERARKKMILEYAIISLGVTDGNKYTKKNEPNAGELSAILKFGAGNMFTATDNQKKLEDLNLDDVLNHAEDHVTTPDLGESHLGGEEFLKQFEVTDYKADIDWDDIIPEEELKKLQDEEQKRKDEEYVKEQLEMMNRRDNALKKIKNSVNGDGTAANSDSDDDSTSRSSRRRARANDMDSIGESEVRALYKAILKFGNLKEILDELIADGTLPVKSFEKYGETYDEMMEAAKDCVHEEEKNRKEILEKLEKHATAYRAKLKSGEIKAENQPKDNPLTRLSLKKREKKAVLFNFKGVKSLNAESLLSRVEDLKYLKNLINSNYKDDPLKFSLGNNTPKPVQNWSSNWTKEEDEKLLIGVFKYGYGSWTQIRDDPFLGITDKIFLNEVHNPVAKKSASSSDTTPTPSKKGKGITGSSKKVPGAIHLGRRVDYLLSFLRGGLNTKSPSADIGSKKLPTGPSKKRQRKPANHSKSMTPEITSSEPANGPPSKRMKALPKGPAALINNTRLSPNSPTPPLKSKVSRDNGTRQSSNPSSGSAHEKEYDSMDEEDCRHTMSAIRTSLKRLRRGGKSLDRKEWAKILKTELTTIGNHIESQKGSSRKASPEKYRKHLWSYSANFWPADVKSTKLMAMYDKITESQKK

Protein translocase subunit SecA (Escherichia coli (strain K12)), sequence (P10408 whole entry): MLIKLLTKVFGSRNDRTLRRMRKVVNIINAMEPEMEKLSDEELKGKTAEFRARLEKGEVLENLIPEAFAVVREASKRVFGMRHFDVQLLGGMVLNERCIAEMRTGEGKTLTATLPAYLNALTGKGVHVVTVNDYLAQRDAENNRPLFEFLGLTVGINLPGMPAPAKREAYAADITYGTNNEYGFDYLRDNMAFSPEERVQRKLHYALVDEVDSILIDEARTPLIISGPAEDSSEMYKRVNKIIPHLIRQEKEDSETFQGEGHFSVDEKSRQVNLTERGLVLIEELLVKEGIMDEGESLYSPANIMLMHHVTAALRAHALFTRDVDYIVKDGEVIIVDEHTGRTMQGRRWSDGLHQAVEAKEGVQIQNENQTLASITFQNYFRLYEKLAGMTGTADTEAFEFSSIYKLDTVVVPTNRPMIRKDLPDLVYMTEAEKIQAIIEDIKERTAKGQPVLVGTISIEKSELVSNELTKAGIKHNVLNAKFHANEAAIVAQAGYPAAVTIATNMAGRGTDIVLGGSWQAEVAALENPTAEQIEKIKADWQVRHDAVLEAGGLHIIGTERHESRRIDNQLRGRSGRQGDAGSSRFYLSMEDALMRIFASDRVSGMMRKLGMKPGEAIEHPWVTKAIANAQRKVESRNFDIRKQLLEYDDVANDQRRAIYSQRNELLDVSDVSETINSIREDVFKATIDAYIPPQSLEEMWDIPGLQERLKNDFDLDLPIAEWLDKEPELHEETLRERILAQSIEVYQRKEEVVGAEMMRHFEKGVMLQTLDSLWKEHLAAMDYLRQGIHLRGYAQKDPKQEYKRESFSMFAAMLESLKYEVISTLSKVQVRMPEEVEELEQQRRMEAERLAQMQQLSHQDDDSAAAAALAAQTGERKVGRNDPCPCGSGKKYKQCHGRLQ

SMILES	Percent Effect [1] [%]	Percent Effect [2] [%]	Percent Effect [3] [%]	Percent Effect [4] [%]	Percent Effect (Trypanosoma cruzi) [%]	Percent Effect [5] [%]	Percent Effect [6] [%]	Percent Effect (Homo sapiens) [%]	Percent Effect [7] [%]	Percent Effect [8] [%]	Percent Effect [9] [%]
Cc1nonc1CN(C)CC1(O)CCCN(CCC2CCCCC2)C1=O (stereo not given)	2.32	8	-14.2	-0.787	1.66	12.5	16.4	35.9	10.4	18.5	-1.61
CN1CCN(Cc2ccccc2CNC(=O)c2ccc(Br)cc2)CC1	-4.93	8.11	-2.99	8.77	0.0978	1.24	5.92	-4.85	3.23	16.1	-1.46
Cc1cc(F)c(S(=O)(=O)NCCCN2CCC(O)CC2)cc1F	0.398	5.2	5.04	-1.8	-10.9	-24.8	15.8	19.9	-1.07	1.24	-1.88
c1ccc(-c2nc(CN3CCCC(Cn4cncn4)C3)no2)cc1 (stereo not given)	-5.26	-3.8	7.69	-3.34	-3.59	5.38	4.8	0.0835	2.08	7.59	-9.44
Cn1ccnc1CN1CCN(c2ccc(C#N)cn2)CC1	-0.525	-67.6	39.5	9.32	0.464	1.29	6.64	7.75	6.93	15.8	-4.02
CNC(=O)c1cc2c(nc1NCC1CC1)CCN(S(=O)(=O)C1CC1)CC2	-0.616	18.2	3.29	-14.9	-2.86	8.39	9.75	33.1	-1.06	11.5	-8.62
Cc1cnn(CC2CN(CC(=O)Nc3sccc3C#N)CCO2)c1 (stereo not given)	-4.12	7.89	0.0642	13	0.564	5.75	3.17	18.2	4.41	7.32	-1.67
CNS(=O)(=O)Cc1ccc(CNC(=O)c2ccc(C)[nH]c2=O)cc1	-4.48	28.6	-2.88	7.58	6.37	-1.07	5.91	-2.15	10.7	26.8	-6.56
Cc1cnn(CC2CN(CCc3ccncc3)CCO2)c1 (stereo not given)	-4.16	5.48	0.214	-1.34	-0.783	3.18	4.08	-14.5	3.23	5	-0.563
CCn1cc(NC(=O)C2CCN(Cc3ccccc3C#N)CC2)cn1	-3.86	8.86	6.54	0.163	-3.79	1.5	7.03	11.2	9.38	20.2	-6.33
c1ccc(-c2noc(CN3CCc4cncnc4C3)n2)nc1	-3.61	10.5	-27.7	10.3	8.65	1.92	9.02	-4.25	13.2	12.2	-10.6
CCCN1CCCn2nc(CNC(=O)CCc3scnc3C)cc2C1	-2.71	20.8	-13.3	19.9	3.98	8.39	16.7	-7.34	5.26	17.9	-7.37
Cc1ccc(NC(=O)NC(C)C(=O)N2CCS(=O)(=O)CC2)cc1 (stereo not given)	-3.85	5.41	2.74	5.55	-1.74	-11.9	12.4	11.4	-0.529	12.2	-2.08
Cc1cccc(C(=O)N(C)Cc2cc(Br)cs2)n1	-6.38	5.26	7.43	4.27	4.77	0	12.8	-26.6	4.25	7.79	0.914
CCOc1ccccc1C(CC(=O)Nc1ccccc1F)NC(C)=O (stereo not given)	-4.23	10.5	0.587	13.4	2.82	-1.92	-4.18	-32.5	3.43	9.76	-4.56
CN(Cc1ccc2c(c1)OCCO2)C(=O)NCCc1cnn(C)c1	-2.93	18.9	-2.51	14.3	-10.3	0.554	14.5	18	2.97	-1.22	-6.78
CCS(=O)(=O)N1CCC[C@]2(C(=O)N(C)C)CN(c3ccccn3)C[C@@H]2C1	-6.08	5.33	2.98	0.0913	4.05	-50	10.1	-17	3.12	12.5	-5.8
CC(C)n1ncc2c1NC(=O)CSC2C(C)(C)C (stereo not given)	-4	17.3	-3.06	7.25	3.14	-3.7	8.69	8.09	5.29	12.8	-8.28
O=C1CCSCC(C(=O)N2CCCC2)N1 (stereo not given)	-1.89	0	2.29	-5.9	-3.33	-1.36	3.37	-3.33	1.07	5	-1.55
CCOC(=O)CCNC(=O)N1CCN(c2nc3ccccc3n2C)CC1	-1.65	10.4	1.91	4.46	-5.42	-266	12.2	-4.19	2.12	16.7	-7.17

From ChEMBL document CHEMBL3988442, “University of Dundee, Small-Polar-MMV Screening Library” (2021)
